In PubChem BioAssay AID492952 (Southern Research Specialized Biocontainment Screening …, 2010):
Among all 2,300 compounds or so, about 1,500 (65%) were called active. The rule behind the calls is not given here. The set was probably picked from earlier hits. The list shows a part of the results. Results with a measured potency or affinity are listed apart.

Assay: replicating M. tuberculosis growth inhibition, dose response, non-replicating M. tuberculosis project, H37Rv (AID 492952);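 note: Mycobacterium tuberculosis grown in culture; growth inhibition read after a week of incubation; 0% = bacteria alone untreated and 100% = bacteria with high antibiotic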
Settings: series mostly up to 50 µM; inhibition: at the top concentration

SMILES	inhibition
Cn1c(SCCOc2cccc(Cl)c2)nnc1-c1ccncc1	-0.26% (inactive)
Cc1ccc(S(=O)(=O)NCC(=O)OCCOc2cccc(Cl)c2)cc1	7.77% (inactive)
CN(CCS(=O)(=O)c1ccc(Cl)cc1)Cc1cccnc1	1.79% (inactive)
Cc1ccc(NC(=O)CCSc2nnc(-c3ccco3)o2)cc1	-17.6% (inactive)
CCCn1nnnc1NC(=O)COc1ccc(Br)cc1	4.6% (inactive)
CCCn1nnnc1NCc1ccc(C(C)C)cc1	2.16% (inactive)
CCCn1nnnc1NCc1ccc(CC)cc1	5.44% (inactive)
Cc1ccc(-c2nnc(NC3CCCC3)s2)cc1	9.87% (inactive)
Oc1c(Br)cc(Br)cc1/C=N/c1nccs1	1.77% (inactive)
Cc1cccc(NC(=O)c2n[nH]c([N+](=O)[O-])c2Br)c1C	6.95% (inactive)
Cc1cccc(NCc2nnc(-c3ccccc3)o2)c1C	6.77% (inactive)
O=C(NCc1ccc(F)cc1)c1ccc(Br)o1	-8.86% (inactive)
C=C[C@]1(C)C=C2CCC3[C@](C)(CCC[C@@]3(C)C(=O)O)C2CC1 (some centres not stated)	11.8% (inactive)
CCn1nnc(NC(=O)c2ccc([N+](=O)[O-])o2)n1	7.33% (inactive)
O=C(Nc1ccccc1N1CCN(C(=O)c2ccc(Cl)cc2)CC1)c1ccc([N+](=O)[O-])o1	9.94% (inactive)
CC1CCN(C(=O)C2COc3ccccc3O2)CC1 (configuration not stated)	-4.97% (inactive)
O=C(c1ccc(Br)o1)N1CCC(Cc2ccccc2)CC1	8.42% (inactive)
O=C1NC2(CCC3(CC2)OCCO3)NN1c1ccc(Cl)cc1	-1.65% (inactive)
Cc1c(NC(=O)c2coc(=O)c(Br)c2)c(=O)n(-c2ccccc2)n1C	-3.48% (inactive)
NC(=O)c1ccc(-c2ccc(Br)cc2)o1	17.1% (inactive)
O=C(COC(=O)Cc1ccc(Br)cc1)Nc1ccc(N2CCOCC2)cc1	3.83% (inactive)

SMILES	inhibition
O=C(NC1=NCCS1)c1ccc(-c2ccc(Cl)cc2)o1	17.6% (inactive)
CC(CCc1ccccc1)NC(=O)COC(=O)c1cccs1 (configuration not stated)	7.79% (inactive)
COc1ccc(C(=O)COC(=O)CCC(=O)c2cccs2)cc1	7.37% (inactive)
COc1ccc(N=N/C(=C\O)C(=O)c2cccs2)cc1	-1.77% (inactive)
CC(C)(NO)/C(=N\O)c1ccccc1	-0.87% (inactive)
CCc1cc(C(c2ccncc2)N2CCN(C)CC2)c(NC(=O)c2ccccc2)s1 (configuration not stated)	-2.97% (inactive)
CCC1CCc2sc(C(=O)NCC3CCCO3)cc2C1 (configuration not stated)	-2.23% (inactive)
CC(C)(C)c1ccc(C(=O)N2CCCC2)s1	1.22% (inactive)
COc1ccccc1N1CCN(C(=O)CCn2c(=O)[nH]c3ccsc3c2=O)CC1	4.43% (inactive)
CC(=O)Oc1ccc(N(C(C)=O)S(=O)(=O)c2cccs2)c2ccccc12	0.62% (inactive)
COc1cccc(OCC(=O)NNC(=O)c2cccs2)c1	-1.49% (inactive)
COc1ccc(-c2nc(C=O)cs2)cc1	24.4% (inactive)
COc1ccc(-c2cc(O)cc(O)c2)cc1	0.3% (inactive)
CCc1ccc(C(C)NC(=O)C2CCCO2)cc1 (configuration not stated)	-2.83% (inactive)
Cc1ccc2cc(/C=N/NC(=O)[C@H](C)NC(=O)OC(C)(C)C)c(Cl)nc2c1	4.71% (inactive)
CCOc1ccc(NC(=O)CCc2ccc(C)o2)cc1	6.91% (inactive)
NC(N)=N/N=C/c1cccc([N+](=O)[O-])c1O	-3.2% (inactive)
COCC(=O)Nc1ccccc1NC(C)=O	-2.75% (inactive)
Cc1cccc(NC(=O)CO/N=C/c2ccc3c(c2)OCO3)c1	18% (inactive)
COc1ccc(C(=O)CCNc2ccc(F)cc2)cc1	-0.64% (inactive)
CCOC(=O)C(=CNNc1cccc(Cl)c1)C(=O)OCC	5.8% (inactive)

SMILES	inhibition
CCc1nnc(NC(=O)CN2CCN(Cc3ccc(F)cc3)CC2)s1	-1.34% (inactive)
O=C(CN1CCN(c2ccccc2)CC1)Nc1nnc(-c2ccccc2)s1	1.95% (inactive)
CCOC(=O)c1ccc(N=C(CC)c2c(O)n(C)c(=O)n(C)c2=O)cc1	4.28% (inactive)
CCOC(=O)c1ccc(NC2OC(=O)c3ccccc32)cc1 (configuration not stated)	6.55% (inactive)
O=C(O)c1ccccc1C(=O)NNc1ccc(F)cc1	0.91% (inactive)
Nc1scc(-c2ccncc2)c1Cl	3.7% (inactive)
CC(C)Oc1ccc(CNC(=O)Oc2ccccc2)cc1	0.25% (inactive)
COc1ccc(C(C)NC(=O)CCc2ccccc2)cc1 (configuration not stated)	0.5% (inactive)
C/C(=N\NC(=O)c1ccccc1O)C1C(=O)c2ccccc2C1=O	-0.04% (inactive)
O=C(O)CCCCCN1C(=O)CSC1=S	24% (inactive)
Cc1cccc(CC(=O)NCC2CCCCC2)c1	-1.82% (inactive)
Clc1ccccc1CSc1nnc([C@@H]2CCCN2)o1	3.84% (inactive)
S=c1[nH]c2ccccc2o1	-5.96% (inactive)
Cc1cc(OCCOCCNCc2ccccc2)ccc1C(C)C	18.1% (inactive)
Cc1ccc(CNCc2cc(Cl)ccc2O)cc1	5.45% (inactive)
COc1ccc(NCC(=O)N2CCCC2)cc1Cl	12.3% (inactive)
CC(=O)c1ccc(NC(=O)CCc2ccc(C)o2)cc1	-4.59% (inactive)
CCc1ccc(NC(=O)CCc2ccc(C)o2)cc1	-10.7% (inactive)
FC(F)(F)c1nc(SCc2ccc(Cl)cc2Cl)n[nH]1	1.2% (inactive)
CCCCOc1ccc(CSCCN)cc1Cl	-9.05% (inactive)
Clc1ccc(SCCCCn2ccnc2)cc1	9.6% (inactive)

SMILES	inhibition
Cc1ccc(OCCCCn2ccnc2)c([N+](=O)[O-])c1	0.31% (inactive)
O=C(COc1ccc2ccccc2c1)NNC(=O)c1cccs1	4.45% (inactive)
CCc1ccc(OCCCC(=O)Nc2nccs2)cc1	3.19% (inactive)
CCCCCCCCCCn1cc(C(C)=O)c(=O)[nH]c1=O	-6.79% (inactive)
CCOC(=O)Cc1cc(=O)n2[nH]cc(-c3ccc(Cl)cc3)c2n1	16.1% (inactive)
CCOC(=O)C1(O)CC(C)=NN1C(=O)c1cccc(Br)c1 (configuration not stated)	2.82% (inactive)
N#Cc1ccc(N=c2ssnc2Cl)cc1	-4.86% (inactive)
CC1(C)C[C@H]2C=C(C=O)[C@]3(C=O)C[C@]3(C)[C@H]2C1	-4.11% (inactive)
CCc1nnc(N/N=C/c2c(F)cccc2Cl)n1N	2.29% (inactive)
CC(C)(C)c1cc(CN2CCC(O)CC2)cc(C(C)(C)C)c1O	2.57% (inactive)
O=C(COc1ccc(Br)cc1)N/N=C1/SCC(=O)N1Cc1ccccc1	-21% (inactive)
O=C(COc1ccc(Cl)cc1)Nc1ccccc1Cl	-1.26% (inactive)
COc1ccc(NC(=O)COc2ccc3c(c2)CCC3)cc1	1.64% (inactive)
Cc1ccc(OCC(=O)N2CCCc3ccccc32)cc1	-4.58% (inactive)
O=C(COC(=O)c1cccc([N+](=O)[O-])c1)NCc1cccs1	18% (inactive)
O=C(COc1ccc(Cl)cc1)OCC(=O)N1CCCc2ccccc21	5.36% (inactive)
Cn1c(SCc2c(F)cccc2Cl)nc2c(c1=O)SCC2	3.61% (inactive)
COc1cccc(/C=N/NC(=O)c2ccoc2C)c1O	20.1% (inactive)
Cc1ccc(C(=O)N/N=C/C=C/c2ccccc2)cc1	19.8% (inactive)
